Our source for the composite z-score and z-score values is PubChem BioAssay.

Molecules are shown by their SMILES. The source made the active and inactive calls.

The subject of test [1] is Plasmodium falciparum Sir2 (PF13_0152, Sir2A). Description: pfSir2 binders on small-molecule microarrays, primary screen, biochemical, small-molecule microarray, 635 nm fluorescence (AID 1098).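 Note: score merges spot fluorescence intensity with its signal-to-noise ratio.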 The conditions noted are these: small-molecule microarray binding, fluorescence 635 nm; higher = more signal.
A short description of test [2]: small-molecule microarray binders of probe aDKK1, primary screen, biochemical, biotinylated probe, 635/667 nm fluorescence (AID 1099).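 Note: score merges 667nm spot fluorescence with signal to noise across triplicate slides.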 The conditions noted are these: higher = more signal.
Test [3] in a line: small-molecule microarray binders of probe aCHRDL2, primary screen, biochemical, biotinylated probe, 635/667 nm fluorescence (AID 1100). The conditions noted are these: higher = more signal.
Test [4] in a line: splicing luciferase reporter signal modulators, primary screen, spliceosome inhibition project, cell-based, HEK293, splice +/- reporter (AID 1101).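 Note: HEK293 cells carrying a splicing-competent luciferase reporter gene; test concentration not given here.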 The conditions noted are these: luminescence, 24 h, higher = more signal, called active from +8 up or from −8 down. On the technique in general: A reporter such as luciferase makes a cellular process visible.
The target of test [5] is Fibroblast growth factor 10 (Homo sapiens) (UniProt O15520). As to the kind of experiment: FGF10 binders on small-molecule microarrays, primary screen, biochemical, small-molecule microarray, 635 nm fluorescence (AID 1102). The conditions noted are these: FGF10 binding, fluorescence 635 nm, higher = more signal.
Chain of Fibroblast growth factor 10 (Homo sapiens) (O15520 whole entry, looked up): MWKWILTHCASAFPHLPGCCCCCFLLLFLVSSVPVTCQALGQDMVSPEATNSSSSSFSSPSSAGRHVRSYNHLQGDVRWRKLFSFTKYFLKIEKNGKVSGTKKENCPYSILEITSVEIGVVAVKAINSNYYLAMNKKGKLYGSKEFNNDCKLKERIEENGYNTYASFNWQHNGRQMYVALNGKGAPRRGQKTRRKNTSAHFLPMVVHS
Test [6] has as its system glycogen synthase kinase-3 (GSK3A per assay name; protocol says GSK3B). Description: GSK3 binders on small-molecule microarrays, primary screen, biochemical, small-molecule microarray, 635 nm fluorescence, GSK3A (AID 1103). Note: the record names both GSK3A and GSK3B. The conditions noted are these: small-molecule microarray binding, fluorescence 635 nm; higher = more signal.
Test [7] addresses Epidermal growth factor receptor (Homo sapiens) (UniProt P00533). Description: EGFR binders on small-molecule microarrays, primary screen, biochemical, small-molecule microarray, 635 nm fluorescence (AID 1104).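 Note: score merges 667 nm emission intensity with spot signal to noise over triplicate slides.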 The conditions noted are these: EGFR binding, higher = more signal.
Test [8] addresses Follistatin-related protein 3 (Homo sapiens) (UniProt O95633). As to the kind of experiment: FSTL3 binders on small-molecule microarrays, primary screen, biochemical, small-molecule microarray, 635 nm fluorescence (AID 1105).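 Note: score merges emission near 667 nm and signal to noise per printed spot across three slides.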 The conditions noted are these: FSTL3 binding, higher = more signal.
Test [9] concerns the target Dickkopf-related protein 1 (Homo sapiens) (UniProt O94907). Description: DKK1 binders on small-molecule microarrays, primary screen, biochemical, small-molecule microarray, 635 nm fluorescence scan (AID 1106).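 Note: score merges emission near 667 nm with signal to noise over three replicate slides.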 The conditions noted are these: DKK1 binding, higher = more signal.
Test [10] deals with Inhibin beta A chain (activin A). As to the kind of experiment: INHBA (activin A) binders on microarrays, primary screen, biochemical, small-molecule microarray, 635 nm fluorescence scan (AID 1107).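 Note: mouse activin A protein probed at 4.33 µg/mL on printed slides; score merges bound-protein fluorescence near 667 nm with spot signal-to-noise.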 The conditions noted are these: small-molecule microarray binding, higher = more signal.
For test [11], the system named is Human papillomavirus type 1a protein E7 (residues 44-93). Description: HPV1a E7 fragment binders on microarrays, primary screen, biochemical, small-molecule microarray, residues 44-93, 635 nm fluorescence (AID 1108).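 Note: E7 fragment applied at 1 µg/mL in TBST for 1 h at 4 C; score combines spot fluorescence with its signal to noise ratio.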 The conditions noted are these: small-molecule microarray binding, fluorescence 635 nm; higher = more signal.
Test [12] in a line: modulators of HCV replicon luciferase signal, primary screen, HCV replication inhibitor project, Huh7 cells, luciferase reporter (AID 1109).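 Note: huh7 hepatoma cells harbouring a luciferase neomycin HCV replicon reporter; luciferase luminescence as measure of HCV replicon replication; test concentration not given here.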 The conditions noted are these: 48 h, higher = more signal. (In general: A replicon is a self-replicating genome or part of one, used to study replication in cells.)
Test [13] concerns the target Left-right determination factor 2 (Homo sapiens) (UniProt O00292). As to the kind of experiment: LEFTY2 binders on small-molecule microarrays, primary screen, biochemical, small-molecule microarray, 635 nm fluorescence scan (AID 1110). The conditions noted are these: LEFTY2 binding, higher = more signal.
The target in test [14] is Calmodulin-1 (Homo sapiens) (UniProt P0DP23). Description: CALM1 binders on microarrays, EGTA buffer, profiling panel, biochemical, small-molecule microarray, Cy5-labelled CALM1 (AID 1111).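 Note: labelled calmodulin applied in Tris saline Tween buffer holding calcium plus EGTA and DTT.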 The conditions noted are these: Cy5-CALM1 binding fluorescence, higher = more signal.
Test [15] has the same target. Description: calcium-bound CALM1 binders on microarrays, profiling panel, artefact control for SMM control-protein annotation, biochemical, small-molecule microarray, Cy5-labelled CALM1, plus calcium (AID 1112).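 Note: score merges spot fluorescence with signal to noise from triplicate slides.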 The conditions noted are these: Cy5-CALM1 binding fluorescence, higher = more signal.
Test [16] in a line: small-molecule microarray binders of probe aWnt5a, primary screen, biochemical, biotinylated probe, 635/667 nm fluorescence (AID 1113).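 Note: score merges 667 nm fluorescence intensity with signal-to-noise per printed feature.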 The conditions noted are these: higher = more signal.
Test [17] in a line: small-molecule microarray binders of probe aShh, primary screen, biochemical, biotinylated probe, 635/667 nm fluorescence (AID 1114).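 Note: probe is biotin-labelled aShh protein from a stem cell growth factor screen; measures binding of labelled protein to compounds printed on the slide; score merges feature fluorescence at 667 nm with signal-to-noise.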 The conditions noted are these: higher = more signal.
Test [18] in a line: small-molecule microarray binders of probe aNog, primary screen, biochemical, biotinylated probe, 635/667 nm fluorescence (AID 1115).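 Note: probe is biotinylated aNog protein used at 0.15 µg/mL for 1 h at 4 C; z-score combines 667 nm fluorescence of each spot with its signal to noise.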 The conditions noted are these: higher = more signal.
Test [19] deals with Torsin-1A-interacting protein 1 (Homo sapiens) (UniProt Q5JTV8). Description: LAP1 binders from COS7 cell lysate, primary screen, small-molecule microarray, 635/667 nm fluorescence (AID 1116). The conditions noted are these: COS7-hLAP1 lysate binding, 635 nm fluorescence, higher = more signal.
Chain of Torsin-1A-interacting protein 1 (Homo sapiens) (Q5JTV8 whole entry, looked up): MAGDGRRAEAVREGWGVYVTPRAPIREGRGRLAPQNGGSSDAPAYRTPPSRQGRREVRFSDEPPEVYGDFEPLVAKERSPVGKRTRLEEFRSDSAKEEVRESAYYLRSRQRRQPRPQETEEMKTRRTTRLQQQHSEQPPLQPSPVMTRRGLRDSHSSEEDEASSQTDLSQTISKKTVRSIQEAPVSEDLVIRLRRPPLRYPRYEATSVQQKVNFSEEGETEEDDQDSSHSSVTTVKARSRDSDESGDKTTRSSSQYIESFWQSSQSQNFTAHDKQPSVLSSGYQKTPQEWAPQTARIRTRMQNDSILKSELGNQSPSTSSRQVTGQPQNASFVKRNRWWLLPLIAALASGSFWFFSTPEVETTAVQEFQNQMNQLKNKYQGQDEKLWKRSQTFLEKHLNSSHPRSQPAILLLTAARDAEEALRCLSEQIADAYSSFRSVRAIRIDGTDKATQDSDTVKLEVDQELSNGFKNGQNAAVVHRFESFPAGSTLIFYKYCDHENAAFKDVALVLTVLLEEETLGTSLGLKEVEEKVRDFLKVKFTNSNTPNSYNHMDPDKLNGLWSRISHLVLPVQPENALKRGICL
Test [20] concerns the target Alpha-bungarotoxin (Bungarus multicinctus) (UniProt P60615). Description: alpha-bungarotoxin binders on microarray, profiling panel, artefact control for SMM control protein annotation, biochemical, small-molecule microarray, Alexa647 label, 635/667 nm fluorescence (AID 1117). The conditions noted are these: alpha-BTX-A647 binding fluorescence, higher = more signal.

Chain of Dickkopf-related protein 1 (Homo sapiens) (O94907 whole entry, looked up): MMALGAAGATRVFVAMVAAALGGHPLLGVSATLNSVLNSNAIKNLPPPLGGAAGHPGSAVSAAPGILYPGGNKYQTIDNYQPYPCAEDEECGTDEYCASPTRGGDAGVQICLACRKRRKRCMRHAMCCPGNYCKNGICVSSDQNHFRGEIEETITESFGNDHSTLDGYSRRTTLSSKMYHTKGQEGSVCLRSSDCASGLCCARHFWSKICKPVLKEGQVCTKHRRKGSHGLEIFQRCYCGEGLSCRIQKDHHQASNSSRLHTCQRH
Chain of Epidermal growth factor receptor (Homo sapiens) (P00533 whole entry, looked up): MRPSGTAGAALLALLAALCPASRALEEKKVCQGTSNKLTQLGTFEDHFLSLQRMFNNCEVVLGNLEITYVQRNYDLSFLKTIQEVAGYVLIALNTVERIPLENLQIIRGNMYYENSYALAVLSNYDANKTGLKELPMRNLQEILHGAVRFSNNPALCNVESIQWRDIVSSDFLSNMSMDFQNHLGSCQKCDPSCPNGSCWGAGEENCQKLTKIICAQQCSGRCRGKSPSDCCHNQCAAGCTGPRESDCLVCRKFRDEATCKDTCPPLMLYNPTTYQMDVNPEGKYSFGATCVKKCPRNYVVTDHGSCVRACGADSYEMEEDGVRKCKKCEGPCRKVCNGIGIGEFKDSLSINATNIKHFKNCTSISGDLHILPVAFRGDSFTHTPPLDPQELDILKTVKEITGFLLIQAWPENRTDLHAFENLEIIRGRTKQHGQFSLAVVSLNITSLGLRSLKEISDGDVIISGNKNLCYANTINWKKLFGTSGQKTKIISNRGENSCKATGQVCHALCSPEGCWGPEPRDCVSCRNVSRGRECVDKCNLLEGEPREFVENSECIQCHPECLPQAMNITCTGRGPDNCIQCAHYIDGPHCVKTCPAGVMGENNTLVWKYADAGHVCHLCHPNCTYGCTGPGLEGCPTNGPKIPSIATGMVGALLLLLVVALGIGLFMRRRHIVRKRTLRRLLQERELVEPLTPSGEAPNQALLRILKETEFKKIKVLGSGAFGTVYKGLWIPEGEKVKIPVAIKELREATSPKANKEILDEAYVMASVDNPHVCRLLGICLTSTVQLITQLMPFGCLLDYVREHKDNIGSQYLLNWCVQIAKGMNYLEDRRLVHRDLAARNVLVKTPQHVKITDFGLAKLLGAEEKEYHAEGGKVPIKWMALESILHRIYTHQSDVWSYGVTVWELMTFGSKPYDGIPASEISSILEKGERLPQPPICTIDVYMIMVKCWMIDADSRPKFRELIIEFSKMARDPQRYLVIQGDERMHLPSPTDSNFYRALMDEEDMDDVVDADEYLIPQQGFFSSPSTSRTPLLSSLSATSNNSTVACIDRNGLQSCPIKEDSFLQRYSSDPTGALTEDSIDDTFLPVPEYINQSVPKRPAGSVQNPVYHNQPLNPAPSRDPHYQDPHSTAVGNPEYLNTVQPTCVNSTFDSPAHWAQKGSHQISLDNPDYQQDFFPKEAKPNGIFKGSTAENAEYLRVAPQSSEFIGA
Chain of Follistatin-related protein 3 (Homo sapiens) (O95633 whole entry, looked up): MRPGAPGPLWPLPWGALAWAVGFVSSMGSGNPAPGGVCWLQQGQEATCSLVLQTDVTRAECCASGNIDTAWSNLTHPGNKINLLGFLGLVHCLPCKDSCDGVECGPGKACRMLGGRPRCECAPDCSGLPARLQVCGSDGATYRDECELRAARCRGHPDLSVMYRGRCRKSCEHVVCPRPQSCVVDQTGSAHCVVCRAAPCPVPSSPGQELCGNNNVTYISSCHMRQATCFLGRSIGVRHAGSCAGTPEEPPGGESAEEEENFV
Chain of Left-right determination factor 2 (Homo sapiens) (O00292 whole entry, looked up): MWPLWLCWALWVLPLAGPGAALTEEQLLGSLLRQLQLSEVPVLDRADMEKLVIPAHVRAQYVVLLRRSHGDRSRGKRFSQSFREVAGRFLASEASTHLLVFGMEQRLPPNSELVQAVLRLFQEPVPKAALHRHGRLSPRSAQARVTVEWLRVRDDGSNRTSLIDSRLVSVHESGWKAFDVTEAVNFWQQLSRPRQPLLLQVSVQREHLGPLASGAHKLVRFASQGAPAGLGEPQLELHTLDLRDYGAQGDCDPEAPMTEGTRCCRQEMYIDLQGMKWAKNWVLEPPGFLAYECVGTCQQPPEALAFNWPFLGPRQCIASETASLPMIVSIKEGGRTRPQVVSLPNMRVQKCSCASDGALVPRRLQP
Chain of Alpha-bungarotoxin (Bungarus multicinctus) (P60615 whole entry, looked up): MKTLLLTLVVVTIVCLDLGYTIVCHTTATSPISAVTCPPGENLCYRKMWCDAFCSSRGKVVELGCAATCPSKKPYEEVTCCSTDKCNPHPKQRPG

As to `CC(C)C(O)C1C=CC2C(=O)NC(=O)C2N1Nc1ccccn1` (stereo not given), the composite z-score in test [1] was 1.09; in [2], 0.886; in [3], 0.542; in test [5], 0.109; in test [6], 0.352; in [7], -0.216. Besides, the composite z-score was 0.401 in test [8]; -0.0362 in test [9]; 1.4 in test [10]; 0.927 in test [11]; 0.108 in test [13]; 0.0802 in test [14]. Besides, the composite z-score was -0.187 in [15]; 0.009 in test [16]; -0.0793 in test [17]; 0.116 in test [18]; 0.325 in test [19]; 0.631 in [20]. Also, the z-score was 1.02 (inactive) in [4] and -0.43 in [12].

In the case of `CC1=C([C@H](O)CCc2ccccc2)[C@H](CO)n2c(=O)n(-c3ccccc3)c(=O)n2C1`, the composite z-score is -0.385 in test [1]; -0.204 in test [2]; -0.48 in test [3]; 0.233 in test [5]; 0.196 in test [6]; 0.167 in test [7]. Further, the composite z-score in test [8] was -0.0401; in test [9], 0.231; in test [10], 0.472; in test [11] it was -0.679; in test [13], 0.209; in test [14], -0.524. Besides, the composite z-score in [15] was -0.604; in test [16], -0.0685; in test [17] it was -0.169; in [18], -0.0438; in test [19], -0.395; in [20], -0.105. Besides, the z-score in [4] is -1.04 (inactive); in [12], -0.508.

With `CC(C)[Si](C#CCCc1ccccc1)(O[C@H](c1ccccc1)c1cn(Cc2ccccc2)nn1)C(C)C`, the composite z-score in test [1] was 0.431; in [2] it was -0.069; in test [3] it was -0.496; in [5], 0.559; in test [6], 1.28; in test [7], 0.618. The composite z-score in test [8] is 0.773; in test [9], 0.611; in test [10], 0.152; in [11], 1.32; in test [13] it was 0.345; in test [14] it was 0.138. Further, the composite z-score in [15] is -0.662; in test [16], -0.0239; in test [17] it was -0.338; in [18], -0.0827; in test [19] it was 0.427; in test [20], 0.544. The z-score in test [4] was 0.105 (inactive); in test [12], -1.53.

For the compound `CC=CC(O)C1C=CC2C(=O)NC(=O)C2N1Nc1ccc(Cl)cc1Cl` (stereo not given), the composite z-score in [1] is 0.547; in [2], 0.171; in test [3], 0.55; in [5], 0.506; in test [6], -1.11; in test [7] it was 0.277. In addition, the composite z-score in [8] worked out at 0.46; in [9], 0.522; in test [10], 1.42; in test [11] it was 0.342; in [13], 0.483; in test [14], 0.498. Besides, the composite z-score in test [15] was 0.0224; in [16] it was -0.0194; in [17] it was 0.199; in [18], 0.353; in [19] it was 0.685; in test [20], 0.64. In addition, the z-score was 1.9 (inactive) in [4] and -0.0813 in [12].

As to `CC(C)C[C@H]1NC(=O)C([C@@H](C)OCc2ccccc2)NC(=O)[C@@]23C(=O)N[C@@H](Cc4ccccc4)C2[C@H](C)[C@@]2(C)O[C@H]2C3/C=C/C/C=C\CNC1=O` (stereo not given in full), the composite z-score in test [1] was 0.884; in [2] it was -0.261; in test [3], -0.493; in test [5], 1.03; in [6], 1.12; in test [7], 0.583. Further, the composite z-score in test [8] is 1.47; in test [9], 0.917; in test [10], 1.24; in test [11] it was 0.566; in test [13] it was 0.905; in test [14], 0.216. Moreover, the composite z-score in [15] is -0.389; in test [16], -0.118; in [17], -0.0553; in [18], 0.746; in [19] it was 0.174; in [20], 0.888. Besides, the z-score is -0.138 (inactive) in test [4] and -2.23 in test [12].
